Assay [1] can be described thus: Nuclear factor erythroid 2-related factor 2/antioxidant responsive element (Nrf2/ARE) small molecule agonists: qHTS cell viability counter screen in human keratinocytes (AID 1919968; active = well fitted curve in the direction sought with a large enough effect in the repeat runs; an effect the other way counts as inactive or inconclusive; also: nearly all actives have a fitted effect of over 55% in size; also: potency is read from the fitted curve at half-maximal effect). Put shortly: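 Fluorescence read-out from CellTiter-Fluor after 1 h at 37 C. Wells held HaCaT-derived ARE-luciferase reporter cells (1,500/well) treated 23 h with DMSO-dissolved compounds. Run in the same wells as the luciferase agonist read.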
For orientation: Quantitative high-throughput screening tests each substance at several concentrations.

The nature of assay [2]: Nuclear factor erythroid 2-related factor 2/antioxidant responsive element (Nrf2/ARE) small molecule agonists: luciferase reporter gene qHTS assay in human keratinocytes (AID 1919969). Also: nearly all actives have a fitted effect of over 35% in size. Also: potency is read from the fitted curve at half-maximal effect. A general note: Reporter assays use an easily measured gene product as a stand-in for the process of interest.
Assay [3] concerns the target Gonadotropin-releasing hormone receptor (Homo sapiens) (UniProt P30968). The assay is described as follows: Human gonadotropin-releasing hormone receptor (GnRHR) small molecule agonists, calcium flux assay in GnRHR-HEK293 cells (AID 1920063). Also: nearly all actives have a fitted effect of over 35% in size. The gist of the method: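 Calcium-dye fluorescence, Ex/Em=480/540, recorded every 1 sec over 3 min after compound addition to GnRHR-HEK293 cells. Cells had been seeded 18 hours earlier and dye-loaded for 1 hour at 37 C. Fifteen concentrations, triplicates.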

Assay [4] in a line: G protein-coupled receptor (GPCR) small molecule agonists, calcium flux assay: HEK293 wild type cell line counter screen (AID 1920065). The gist of the method: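 Agonist mode; 18 h seeding at 37 C, 1 h dye load at 37 C; compounds pinned from DMSO, ATP as positive control; kinetic fluorescence 480/540 nm, 3 min, 1 s reads; 15 concentrations, triplicate.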
(A change in cytosolic calcium serves as a functional read-out for many receptors and channels.)

Assay [5] can be described thus: p53 small molecule agonists, cell-based qHTS assay with human liver microsomes (AID 1963577).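 Also: p53 response element beta-lactamase reporter cells with liver microsomes plus NADPH.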 The gist of the method:
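HLM-supplemented p53RE-bla reporter assay: 16 h compound exposure at 37 C, microsomes and NADPH each 0.5 mg/mL final, read by fluorescence intensity.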

Assay [6] can be described thus: p53 small molecule agonists, cell-based qHTS assay with rat liver microsomes (AID 1963578). Put shortly:
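Quantitative HTS of the Tox21 10K library: p53RE-bla cells, rat liver microsomes plus NADPH at 0.5 mg/mL final each, 16 h at 37 C, beta-lactamase fluorescence detection.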

Assay [7] in a line: p53 small molecule agonists, cell-based qHTS assay with human liver microsomes: qHTS cell viability counter screen (AID 1963579). Also: nearly all actives have a fitted effect of over 45% in size. The gist of the method:
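Viability of p53RE-bla cells is measured as CellTiter-Glo luminescence following a 16 h, 37 C incubation with compound, liver microsomes from human donors and NADPH.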

A short description of assay [8]: p53 small molecule agonists, cell-based qHTS assay with rat liver microsomes: qHTS cell viability counter screen (AID 1963580). Also: nearly all actives have a fitted effect of over 45% in size. The gist of the method: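 Rat liver microsome (0.5 mg/mL final) and NADPH (0.5 mg/mL final) co-incubation with compounds for 16 h at 37 C on HCT-116 p53RE-bla cells; cytotoxicity taken from intracellular ATP luminescence.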
Assay [9] can be described thus: p53 small molecule agonists, cell-based qHTS assay: qHTS cell viability counter screen (AID 1963581). Also: nearly all actives have a fitted effect of over 45% in size. The gist of the method: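 Cytotoxicity read-out: ATP-based luminescence (CellTiter-Glo, 30 min RT) measured in the same wells as the p53 reporter assay, HCT-116 p53RE-bla cells, 16 h compound exposure at 37 C.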
The nature of assay [10]: p53 small molecule agonists, cell-based qHTS assay (AID 1963582; active = well fitted activation curve with a large enough effect in the signal ratio in the repeat runs, not every such curve was filed as active; the % refers to the signal ratio). The gist of the method: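 Fluorescence intensity read-out of a beta-lactamase reporter under a p53 response element. Cells were exposed to DMSO-dissolved compounds for 16 h at 37 C, then developed with FRET substrate for 2 h at RT.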
Assay [11] addresses 5-hydroxytryptamine receptor 2A (Homo sapiens) (UniProt P28223). The assay is described as follows: 5-hydroxytryptamine receptor 2A (HTR2A) small molecule antagonists, cell-based qHTS assay (AID 1963586). Also: nearly all actives have a fitted effect of over 45% in size. The gist of the method:
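CHO cells stably expressing human HTR2A were plated for 18 h at 37 C, then loaded with calcium dye for 1 h. Compounds were preincubated 5 min at room temperature before DOI (4 nM solution) was added. Kinetic fluorescence was read for 3 min.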

Assay [12] shares this target. Description: 5-hydroxytryptamine receptor 2A (HTR2A) small molecule agonists, cell-based qHTS assay (AID 1963587). Also: nearly all actives have a fitted effect of over 30% in size. Put shortly: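 Kinetic calcium-flux fluorescence (2 min, 1 sec intervals) after compound addition in agonist mode. HTR2A-CHO cells were cultured 18 h, then dye-loaded 1 h at 37 C.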
The target of assay [13] is Muscarinic acetylcholine receptor M1 (Homo sapiens) (UniProt P11229). Description: Cholinergic receptor muscarinic 1 (CHRM1) small molecule antagonists, cell-based qHTS assay (AID 1963588). Also: nearly all actives have a fitted effect of over 40% in size. Also: potency is read from the fitted curve at half-maximal effect. Put shortly: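 Compounds were tested at 15 concentrations in three independent runs. Dye-loaded CHRM1-CHO cells were exposed 5 min at room temperature before stimulation by acetylcholine added at 50nM. Intracellular calcium was read kinetically on FDSS for 3 min.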

Assay [14] shares this target. The assay is described as follows: Cholinergic receptor muscarinic 1 (CHRM1) small molecule agonists, cell-based qHTS assay (AID 1963589). Also: nearly all actives have a fitted effect of over 35% in size. Put shortly: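 Calcium flux read-out: kinetic fluorescence at 1 sec intervals after pin-tool compound addition to dye-loaded CHRM1-CHO cells (human M1). Agonist mode; 15 concentrations tested in triplicate independent runs.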
Assay [15] concerns the target Beta-2 adrenergic receptor (Homo sapiens) (UniProt P07550). Description: Adrenergic beta2 receptor (ADRB2) small molecule antagonists, cell-based qHTS assay (AID 1963592). Also: series mostly up to about 92 µM; nearly all actives have a fitted effect of over 50% in size. The gist of the method:
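Assay format: CHO-ADRB2 cells, 18-20hr seeding at 37C/5% CO2, then compound plus 1nM isoproterenol agonist mix for 0.5hr RT. Homogeneous time-resolved fluorescence cAMP detection after 1hr, expressed as 665/615 nm ratio.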

The target in assay [16] is D(2) dopamine receptor (Homo sapiens) (UniProt P14416). Description: Dopamine D2 receptor (DRD2) small molecule agonists, cell-based qHTS assay (AID 1963594). Also: nearly all actives have a fitted effect of over 35% in size. The gist of the method:
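cAMP accumulation in DRD2-HEK293 cells measured by HTRF after 1 h detection; compounds added 10 min before NKH477 (200nM […]) forskolin-analogue stimulation, 30 min at room temperature, with Ro20-1724 present at 0.1 mM final.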

For assay [17] the target is unchanged. The assay is described as follows: Dopamine D2 receptor (DRD2) small molecule antagonists, cell-based qHTS assay (AID 1963595; active = well fitted inhibition curve with a large enough effect in the signal ratio in the repeat runs, with a control signal flat; the % refers to the signal ratio). The gist of the method: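 DRD2-HEK293; 0.1 mM Ro20-1724; cpd 10 min RT; NKH477 200 nM + quinpirole 12 nM, 30 min RT; HTRF cAMP (cAMP-d2/anti-cAMP cryptate), 665/620 nm ratio after 1 h.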
Assay [18] can be described thus: cAMP Responsive Elements (CRE) small molecule antagonists, cell-based qHTS assay (AID 1963591; active = well fitted inhibition curve with a large enough effect in the signal ratio in the repeat runs, not every such curve was filed as active; the % refers to the signal ratio). Put shortly:
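HEK293T CRE-bla; 18 h preincubation; compound pin-transfer; NKH477 0.25 uM final, 3 h, 37 C; LiveBLAzer FRET substrate 2 h RT.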

A short description of assay [19]: cAMP Responsive Elements (CRE) small molecule agonists, cell-based qHTS assay (AID 1963590). Put shortly: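 Beta-lactamase reporter readout: LiveBLAzer B/G FRET substrate, 2 h at room temperature, added after 3 h compound treatment of CRE-bla HEK 293T cells at 37 C/5% CO2.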
In assay [20] the target is KiSS-1 receptor (Homo sapiens) (UniProt Q969F8). The assay is described as follows: Human kisspeptin (KISS1R) small molecule agonists, calcium flux assay in KISS1R-HEK293 cells (AID 1920064; active = well fitted curve in the direction sought with a large enough effect in the repeat runs; an effect the other way counts as inactive or inconclusive). The gist of the method: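 Calcium flux read-out: kinetic fluorescence at Ex/Em=480/540, 1 s intervals over 3 min, after pin-tool compound addition to dye-loaded KISS1R-HEK293 cells. Fifteen concentrations, triplicates.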

Each structure is given as a SMILES string. Records with an inconclusive call do not appear. Activity calls are given as the source filed them. Unless noted, calls follow the shape of the full dose curve.

Beta-2 adrenergic receptor (Homo sapiens), sequence (P07550 whole entry, looked up): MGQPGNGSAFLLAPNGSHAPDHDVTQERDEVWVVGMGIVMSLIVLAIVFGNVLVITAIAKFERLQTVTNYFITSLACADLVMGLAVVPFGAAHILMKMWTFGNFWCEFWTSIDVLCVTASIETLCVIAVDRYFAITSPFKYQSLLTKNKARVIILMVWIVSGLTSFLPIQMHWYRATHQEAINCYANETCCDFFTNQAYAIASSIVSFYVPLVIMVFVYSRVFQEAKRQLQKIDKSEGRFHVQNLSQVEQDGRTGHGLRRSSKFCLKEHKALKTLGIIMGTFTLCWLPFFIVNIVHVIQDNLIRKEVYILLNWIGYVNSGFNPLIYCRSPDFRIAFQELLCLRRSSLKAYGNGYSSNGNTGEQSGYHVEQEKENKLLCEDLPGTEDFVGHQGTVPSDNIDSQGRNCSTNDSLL
5-hydroxytryptamine receptor 2A (Homo sapiens), sequence (P28223 whole entry, looked up): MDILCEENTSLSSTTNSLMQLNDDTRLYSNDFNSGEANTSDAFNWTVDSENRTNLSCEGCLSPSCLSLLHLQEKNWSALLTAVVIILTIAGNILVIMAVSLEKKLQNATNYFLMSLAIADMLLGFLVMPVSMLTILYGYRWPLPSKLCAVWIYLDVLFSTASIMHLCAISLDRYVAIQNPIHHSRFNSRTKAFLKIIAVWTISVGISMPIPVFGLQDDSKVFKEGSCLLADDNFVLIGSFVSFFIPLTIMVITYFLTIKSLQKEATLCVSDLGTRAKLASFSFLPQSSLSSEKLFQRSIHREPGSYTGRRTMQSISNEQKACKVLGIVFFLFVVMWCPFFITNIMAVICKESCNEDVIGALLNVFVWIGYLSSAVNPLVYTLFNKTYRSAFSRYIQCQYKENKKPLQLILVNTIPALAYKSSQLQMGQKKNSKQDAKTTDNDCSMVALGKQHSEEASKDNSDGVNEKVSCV
Muscarinic acetylcholine receptor M1 (Homo sapiens), sequence (P11229 whole entry, looked up): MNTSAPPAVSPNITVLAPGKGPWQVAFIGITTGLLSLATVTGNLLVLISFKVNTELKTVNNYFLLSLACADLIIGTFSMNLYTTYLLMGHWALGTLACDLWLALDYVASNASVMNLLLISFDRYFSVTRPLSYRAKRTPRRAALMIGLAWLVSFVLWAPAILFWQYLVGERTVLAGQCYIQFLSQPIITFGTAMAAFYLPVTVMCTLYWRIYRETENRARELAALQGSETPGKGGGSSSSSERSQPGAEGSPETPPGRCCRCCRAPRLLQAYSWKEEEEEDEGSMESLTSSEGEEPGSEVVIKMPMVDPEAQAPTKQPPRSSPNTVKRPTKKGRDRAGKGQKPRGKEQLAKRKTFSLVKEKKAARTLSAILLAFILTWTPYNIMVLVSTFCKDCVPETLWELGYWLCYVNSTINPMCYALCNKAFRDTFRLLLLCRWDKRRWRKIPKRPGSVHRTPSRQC
Gonadotropin-releasing hormone receptor (Homo sapiens), sequence (P30968 whole entry, looked up): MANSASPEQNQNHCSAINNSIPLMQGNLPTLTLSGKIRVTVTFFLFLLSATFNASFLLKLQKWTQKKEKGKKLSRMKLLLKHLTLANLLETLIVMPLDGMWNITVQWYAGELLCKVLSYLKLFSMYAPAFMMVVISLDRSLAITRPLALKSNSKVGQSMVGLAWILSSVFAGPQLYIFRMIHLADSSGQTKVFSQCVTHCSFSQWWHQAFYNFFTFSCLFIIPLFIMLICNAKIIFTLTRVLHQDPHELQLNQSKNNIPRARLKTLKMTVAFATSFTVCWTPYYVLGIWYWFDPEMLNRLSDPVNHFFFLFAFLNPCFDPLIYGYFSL
D(2) dopamine receptor (Homo sapiens), sequence (P14416 whole entry, looked up): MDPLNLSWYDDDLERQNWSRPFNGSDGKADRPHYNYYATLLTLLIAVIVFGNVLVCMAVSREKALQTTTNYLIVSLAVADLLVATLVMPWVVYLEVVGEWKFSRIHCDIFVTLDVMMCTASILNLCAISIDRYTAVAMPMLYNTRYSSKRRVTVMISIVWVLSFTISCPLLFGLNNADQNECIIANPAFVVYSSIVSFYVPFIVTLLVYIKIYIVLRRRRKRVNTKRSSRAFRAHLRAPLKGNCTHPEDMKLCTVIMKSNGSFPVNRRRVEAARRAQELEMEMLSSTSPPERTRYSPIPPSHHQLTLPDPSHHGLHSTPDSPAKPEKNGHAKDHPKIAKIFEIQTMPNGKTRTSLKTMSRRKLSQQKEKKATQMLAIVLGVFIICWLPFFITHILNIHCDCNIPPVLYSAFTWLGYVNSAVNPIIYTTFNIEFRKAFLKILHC
KiSS-1 receptor (Homo sapiens), sequence (Q969F8 whole entry, looked up): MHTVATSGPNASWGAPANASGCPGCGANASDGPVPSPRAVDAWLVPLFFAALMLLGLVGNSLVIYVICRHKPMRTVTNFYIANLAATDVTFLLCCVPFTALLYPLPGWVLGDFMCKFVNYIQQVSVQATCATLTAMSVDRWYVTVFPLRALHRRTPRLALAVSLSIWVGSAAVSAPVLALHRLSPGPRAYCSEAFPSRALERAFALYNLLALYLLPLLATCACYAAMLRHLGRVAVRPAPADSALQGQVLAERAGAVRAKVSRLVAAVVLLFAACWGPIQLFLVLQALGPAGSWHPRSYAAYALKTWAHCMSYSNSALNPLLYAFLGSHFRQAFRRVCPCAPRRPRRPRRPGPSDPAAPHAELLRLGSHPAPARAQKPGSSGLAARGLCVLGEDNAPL

With `Cc1ccsc1/C=C/C1=NCCCN1C`, the Potency result in assay [1], in assay [2], in assay [3], in assay [5], in assay [6] and in [7] was “inactive” throughout. Besides, the Potency result in assay [8], in assay [9], in assay [10], in assay [11], in assay [12] and in [14] was “inactive” each time. The Potency result in assay [15], in assay [16] and in assay [17] was “inactive” in each case. The outcome in assay [4] was inactive. Further, the Potency in assay [13] was 0.0033 µM (active).
With `O=c1[nH]c(=O)n([C@H]2O[C@H](CO)[C@@H](O)[C@@H]2O)cc1/C=C\Br`, the Potency result in assay [1], in [2], in assay [3], in [5], in assay [6] and in [7] was “inactive” in each case. The Potency entry in assay [8], in [9], in assay [10], in assay [11], in assay [12] and in assay [13] was “inactive” throughout. Besides, the Potency entry in assay [14], in [18], in assay [16] and in [17] was “inactive” throughout. In addition, the result in [4] was inactive.
As to `CN1C(=O)c2ccc([N+](=O)[O-])cc2C1=O`, the Potency result in assay [1], in assay [2], in assay [3], in assay [5], in assay [6] and in assay [7] was “inactive” each time. Besides, the Potency entry in [8], in [9], in assay [10], in assay [11], in assay [12] and in assay [13] was “inactive” in each case. Further, the Potency result in assay [14], in assay [19], in assay [18], in assay [15] and in assay [17] was “inactive” each time. The outcome in assay [4] was inactive.
Consider `C=CC(=O)OCCOCC(CC)(COCCOC(=O)C=C)COCCOC(=O)C=C`, for which the figures for the Potency in assay [1] and in assay [2] were 31.9 µM (active) and 12.7 µM (active), respectively. The Potency entry in assay [3], in [5], in [6], in [8], in assay [11] and in assay [12] was “inactive” each time. The Potency entry in assay [13], in assay [14], in assay [15], in [16] and in [17] was “inactive” in each case. Besides, the outcome in assay [20] was inactive.
`CC(C)C[P+](C)(CC(C)C)CC(C)C`: the Potency entry in assay [1], in assay [2], in assay [3], in assay [5], in assay [6] and in assay [7] was “inactive” throughout. The Potency entry in assay [8], in [9], in assay [10], in assay [11], in [12] and in assay [14] was “inactive” in each case. Also, the Potency entry in assay [19], in assay [18], in [15] and in assay [17] was “inactive” in each case. Also, the result in assay [4] was inactive.
Regarding `CCCCOc1ccc(C(=O)CCN2CCCCC2)cc1`, the Potency entry in [1], in assay [2], in assay [3], in assay [5], in assay [6] and in assay [7] was “inactive” in each case. Also, the Potency result in assay [8], in [9], in assay [10], in assay [12], in [14] and in [19] was “inactive” in each case. Also, the Potency entry in assay [18], in [16] and in assay [17] was “inactive” in each case. Moreover, the result in assay [4] was inactive. Besides, in assay [13], the Potency was 10.3 µM (active).
In the case of `Cc1cccc(C)c1OCC(=O)N[C@@H](Cc1ccccc1)[C@@H](O)C[C@H](Cc1ccccc1)NC(=O)[C@H](C(C)C)N1CCCNC1=O`, the Potency result in assay [1], in [2], in [3], in assay [5], in [6] and in assay [7] was “inactive” in each case. Also, the Potency entry in assay [8], in assay [9], in assay [11], in assay [13], in assay [14] and in [15] was “inactive” throughout. In addition, the Potency result in [16] and in assay [17] was “inactive” throughout. For the same molecule, the result in [4] was inactive.

Source of the values: PubChem BioAssay (Tox21).
